A selection: hits, their analogues and other compounds. The true share with any hit is near 0.68%.
RN4220 kill – growth inhibition of S. aureus RN4220, primary screen, OD600; 16 h; inhibition, % (no concentration beside the values); 330,000 tested, 0.33% active; AID 1259311, 2017; in the data active = inhibition above about 85%;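 also: plate controls were untreated cells for no effect and reference antibiotic for full effect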
Mtb hypoxia inh – PubChem AID 1159583; M. tuberculosis hypoxia-regulated fluorescent reporter, fluorescence; fluorescence inhibition, % (no concentration beside the values); 300,000 tested, 0.1% active; in the data active = fluorescence inhibition mostly above about 23%, no sharp cut-off; inactive = mostly below about 17%
ugtP null kill – growth inhibition of ugtP-null S. aureus, primary screen, RN4220 ugtP deletion, OD600 | AID 1259309, 2017 | 330,000 tested, 0.54% active | growth inhibition, % (test concentration not listed) | 16 h; in the data active = growth inhibition above about 68%;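 also: plate controls were untreated wells for no effect and antibiotic for full effect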
Numbers without * were called inactive.

How did CN(CC(=O)Nc1ccccc1Br)C(=O)c1ccccc1Sc1ccccc1C#N do in these assays?
RN4220 kill: 9; Mtb hypoxia inh: 25*; ugtP null kill: 1

How did CCCCCCc1c(O)c2ccccc2[nH]c1=O do in these assays?
RN4220 kill: -1; Mtb hypoxia inh: 5; ugtP null kill: 3

How did CN(C)S(=O)(=O)c1cccc(NC(=O)COC(=O)c2ccc3c(c2)OCO3)c1 do in these assays?
RN4220 kill: 4; Mtb hypoxia inh: 13; ugtP null kill: 17

How did Cc1cc(C)c(C=Nn2c(C)cc(C)c(C#N)c2=O)c(C)c1 do in these assays?
RN4220 kill: 5; Mtb hypoxia inh: -4; ugtP null kill: 24

Results for COc1cc(NC(=O)c2ccc([N+](=O)[O-])o2)ccc1NC(=O)c1cccs1 ?
RN4220 kill: 100*; Mtb hypoxia inh: 0; ugtP null kill: 100*

Results for COc1ccc2c(c1)OCC1C2N2C(=O)c3cc(Cl)ccc3NC(=O)[C@@]2(C)C1c1ccccc1 (stereo not given in full) ?
RN4220 kill: 1; Mtb hypoxia inh: -9; ugtP null kill: -25

What do the screens show for `CS(=O)(=O)c1ccc(Cl)c(NC(=O)Cc2ccccc2F)c1`?
RN4220 kill: 5; Mtb hypoxia inh: -1; ugtP null kill: -5

What do the screens show for `CCOC1OC(C(=O)N2CCN(Cc3ccc4c(c3)OCO4)CC2)=CC(C)C1CCCO` (stereo not given)?
RN4220 kill: 2; Mtb hypoxia inh: -1; ugtP null kill: 0

How did CC(C)CC(NC(=O)c1[nH]cnc1C(=O)NC(C)C(=O)OCc1ccccc1)C(=O)OCc1ccccc1 (stereo not given) do in these assays?
RN4220 kill: 4; Mtb hypoxia inh: 5; ugtP null kill: 13

What do the screens show for `CCCCN1C(=N)N([C@@H](C)CN2CCC[C@H]2CN2C(N)=NC[C@H]2C(C)C)C[C@H]1[C@H](C)CC`?
RN4220 kill: -1; Mtb hypoxia inh: 0; ugtP null kill: 1

Results for CON/C=C(\C=Nc1ccc(Cl)cc1Cl)c1ncc(C(F)(F)F)cc1Cl ?
RN4220 kill: 6; Mtb hypoxia inh: 10; ugtP null kill: 18

What do the screens show for `Cc1ccc(-c2csc(-c3c[nH]c4ccccc34)n2)c(C)c1`?
RN4220 kill: -7; ugtP null kill: 95*

Results for O=C1NC(=S)SC1=Cc1ccc(N(CCCl)CCCl)cc1 ?
RN4220 kill: 87*; Mtb hypoxia inh: 19; ugtP null kill: 80

Results for S=C(NCc1ccc(Cl)cc1)Nc1ccc(Cl)cc1Cl ?
RN4220 kill: -8; Mtb hypoxia inh: 10; ugtP null kill: -26

What do the screens show for `COc1cc(F)cc(C2=CC(=O)CC(c3ccc(F)cc3)C2)c1` (stereo not given)?
RN4220 kill: 0; Mtb hypoxia inh: 6; ugtP null kill: 2

Results for CCC(C)C(NC(=O)OC(C)(C)C)c1cn(C(CCCCNC(=O)OC(C)(C)C)C(=O)N2CCN(C(=O)OC(C)(C)C)CC2)nn1 (stereo not given) ?
RN4220 kill: 0; Mtb hypoxia inh: -13; ugtP null kill: -3

How did O=C1NC(=S)NC1=Cc1ccc(Cl)cc1Cl do in these assays?
RN4220 kill: 9; Mtb hypoxia inh: 23; ugtP null kill: 12

What do the screens show for `Cc1ccccc1C(=O)NN=C1SCC(=O)N1Cc1ccccc1`?
RN4220 kill: 5; Mtb hypoxia inh: 5; ugtP null kill: 8

How did CSc1nc2c(c(-c3ccccc3)c1C#N)CCC2 do in these assays?
RN4220 kill: -4; Mtb hypoxia inh: 9; ugtP null kill: 83*

Results for COc1ccc(N=C2SC(=Cc3cc(C)n(C)c3C)C(=O)N2C)cc1 ?
RN4220 kill: 4; Mtb hypoxia inh: 14; ugtP null kill: -7

What do the screens show for `Cc1ccc(F)c(C2=CC(=O)CC(c3ccc(F)cc3)C2)c1` (stereo not given)?
RN4220 kill: -1; Mtb hypoxia inh: 19; ugtP null kill: 0

What do the screens show for `CS(=O)(=O)c1ccccc1-c1nnc(NC(=O)c2ccc(S(=O)(=O)N3CCCC3)cc2)o1`?
RN4220 kill: 9; Mtb hypoxia inh: 7; ugtP null kill: -2

What do the screens show for `COc1ccc(C2C3C(=O)N(C(C)(C)C)C(=O)C3[C@]3(CC(C)C)C(=O)N(c4cccc(Br)c4)C(=O)N23)cc1` (stereo not given in full)?
RN4220 kill: 5; Mtb hypoxia inh: -9; ugtP null kill: 5

Results for CCc1nnc(NS(=O)(=O)c2ccc(NS(=O)(=O)c3ccccc3[N+](=O)[O-])cc2)s1 ?
RN4220 kill: -1; Mtb hypoxia inh: 1; ugtP null kill: 1

What do the screens show for `O=C(O)C(Cc1ccccc1)N1C(=O)c2ccccc2C1=O` (stereo not given)?
RN4220 kill: 4; Mtb hypoxia inh: 11; ugtP null kill: -7

What do the screens show for `CCN(CC)C(=O)CSc1nnc2nnc3cc(OC)ccc3n12`?
RN4220 kill: 5; Mtb hypoxia inh: 66*; ugtP null kill: 2

What do the screens show for `O=C(NN=Cc1c[nH]c2ccccc12)c1cc(-c2cccc3ccccc23)n[nH]1`?
RN4220 kill: -10; Mtb hypoxia inh: 1; ugtP null kill: -5

How did CC(C)CC(NC(=O)OC(C)(C)C)c1cn(C(Cc2ccc(O)cc2)C(=O)N2CCN(C(=O)OC(C)(C)C)CC2)nn1 (stereo not given) do in these assays?
RN4220 kill: 3; Mtb hypoxia inh: -3; ugtP null kill: 9

Results for Clc1ccc2c(NN=Cc3ccccc3Br)ccnc2c1 ?
RN4220 kill: 98*; Mtb hypoxia inh: 6; ugtP null kill: 99*

How did CC(C)OC(=O)C(=Cc1ccc2c(c1)c1ccccc1n2C)NC(=O)c1ccccc1 do in these assays?
RN4220 kill: 2; Mtb hypoxia inh: -29; ugtP null kill: -11

What do the screens show for `O=C(Nc1nnc(SCc2ccc(F)cc2)s1)c1ccccn1`?
RN4220 kill: 98*; Mtb hypoxia inh: 6; ugtP null kill: 99*

What do the screens show for `CC1(C)COCN1S(=O)(=O)c1ccc(C(=O)Nc2nnc(-c3ccc(Cl)s3)o2)cc1`?
RN4220 kill: 100*; Mtb hypoxia inh: 5; ugtP null kill: 98*

What do the screens show for `CCOC(=O)c1ccc(NC(=O)c2nc[nH]c2C(=O)NC(C)C(=O)OC(C)(C)C)cc1` (stereo not given)?
RN4220 kill: -3; Mtb hypoxia inh: -8; ugtP null kill: -25

Results for Cc1cc(OCCn2cc(/C(N)=N/O)c3ccccc32)ccc1Cl ?
RN4220 kill: 11; Mtb hypoxia inh: 3; ugtP null kill: 93*

Results for CCOC(=O)c1ccc([N+]([O-])=Cc2ccccc2)cc1 ?
RN4220 kill: 3; Mtb hypoxia inh: 4; ugtP null kill: -5

How did CCC1=C2CCC3C(=O)N(CC)C(=O)C3C2[C@@]2(Cc3ccccc3)C(=NCc3ccccc3)OC(=O)N2C1=O (stereo not given in full) do in these assays?
RN4220 kill: 2; Mtb hypoxia inh: -6; ugtP null kill: -5

What do the screens show for `O=C(C=Cc1ccoc1)c1ccccc1O`?
RN4220 kill: 6; Mtb hypoxia inh: 8; ugtP null kill: -5

How did CCCCCC(=O)NC(=S)Nc1ccc(NC(=O)c2ccco2)cc1 do in these assays?
RN4220 kill: 2; ugtP null kill: 88*

What do the screens show for `Cc1ccc(S(=O)(=O)Nc2cccc(-c3cn4ccsc4n3)c2)cc1`?
RN4220 kill: 4; Mtb hypoxia inh: -1; ugtP null kill: 15

Results for NC(N)=NS(=O)(=O)c1ccc(NC(=S)NC(=O)/C=C/c2cccs2)cc1 ?
RN4220 kill: 3; Mtb hypoxia inh: 10; ugtP null kill: 85*

Screening results: PubChem, ICCB-Longwood Screening Facility, Harvard Medical School
